# From the supplement of paper PMC10849652
# Targets with a hit are over-represented here; the source holds about 7,900 in all. About 0.6% of all pairs of compound and target were hits. Values without a mark were called inactive.
# What was measured:
# Assay in all cases: log2 fold change, soluble protein after heating vs DMSO (PISA); higher = thermal stabilisation; K562 cells, 10 uM, 30 min; active = over 0.2 and 3.5 SD of the protein, either way, in both replicates (recomputed)
# [1] = compound: CS(=O)(=O)c1ccc(-c2cnc(N)c(C(=O)Nc3ccccc3)n2)cc1
# Procedure, shortened: (§1)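 Soluble protein was quantified by TMTpro 16plex LC-MS/MS after channel sums were equalised. It was obtained as the supernatant after 21,000xg for 90 min from pooled aliquots of K562 cells (2×10^6 cells/mL, 10 μM compound, 30 min) heated for 3 min across 48°C-58°C and extracted in PBS with 0.5% NP-40 at 4°C. Thermal stability values are relative to control samples and come from duplicates. They are given as log2 fold changes.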
# crizotinib = compound: C[C@@H](Oc1cc(-c2cnn(C3CCNCC3)c2)cnc1N)c1c(Cl)ccc(F)c1Cl [crizotinib]
# Procedure, shortened: as §1
# [2] = compound: C[C@@H]1COCCN1C2=NC(=NC(=C2)C3(CC3)S(=O)(=O)C)C4=C5C=CNC5=CC=C4
# Procedure, shortened: as §1
# [3] = compound: C[C@H](C1=CC=C(C=C1)C(=O)NC2=C3C=CNC3=NC=C2)N
# Procedure, shortened: as §1
# duvelisib = compound: C[C@H](Nc1ncnc2nc[nH]c12)c1cc2cccc(Cl)c2c(=O)n1-c1ccccc1 [duvelisib]
# Procedure, shortened: as §1
# gandotinib = compound: Cc1cc(Nc2cc(CN3CCOCC3)c3nc(C)c(Cc4ccc(Cl)cc4F)n3n2)n[nH]1 [gandotinib]
# Procedure, shortened: as §1
# tozasertib = compound: Cc1cc(Nc2cc(N3CCN(C)CC3)nc(Sc3ccc(NC(=O)C4CC4)cc3)n2)n[nH]1 [tozasertib]
# Procedure, shortened: as §1
# [4] = compound: Cc1cc(SCc2sc(-c3ccc(C(F)(F)F)cc3)nc2C)ccc1OCC(=O)O
# Procedure, shortened: as §1
# doramapimod = compound: Cc1ccc(-n2nc(C(C)(C)C)cc2NC(=O)Nc2ccc(OCCN3CCOCC3)c3ccccc23)cc1 [doramapimod]
# Procedure, shortened: as §1
# ispinesib = compound: Cc1ccc(C(=O)N(CCCN)[C@@H](c2nc3cc(Cl)ccc3c(=O)n2Cc2ccccc2)C(C)C)cc1 [ispinesib]
# Procedure, shortened: as §1
# bafetinib = compound: Cc1ccc(NC(=O)c2ccc(CN3CC[C@H](N(C)C)C3)c(C(F)(F)F)c2)cc1Nc1nccc(-c2cncnc2)n1 [bafetinib]
# Procedure, shortened: as §1
# [5] = compound: Cc1cccc(CC(=O)N2CCc3c2ccc(-c2cn(C)c4ncnc(N)c24)c3F)n1
# Procedure, shortened: as §1
# nilotinib = compound: Cc1cn(-c2cc(NC(=O)c3ccc(C)c(Nc4nccc(-c5cccnc5)n4)c3)cc(C(F)(F)F)c2)cn1 [nilotinib]
# Procedure, shortened: as §1
# [6] = compound: Cc1nc(Nc2n[nH]c3c2CN(C(=O)N[C@H](CN(C)C)c2ccccc2)C3(C)C)c2sccc2n1
# Procedure, shortened: as §1
# dasatinib = compound: Cc1nc(Nc2ncc(C(=O)Nc3c(C)cccc3Cl)s2)cc(N2CCN(CCO)CC2)n1 [dasatinib]
# Procedure, shortened: as §1
# [7] = compound: Cc1ncc(-c2ccnc(Nc3ccc(S(C)(=O)=O)cc3)n2)n1C(C)C
# Procedure, shortened: as §1
# [8] = compound: Cn1cc(-c2ccc3c(c2)CCN3C(=O)Cc2cccc(C(F)(F)F)c2)c2c(N)ncnc21
# Procedure, shortened: as §1
# [9] = compound: Cn1cc(-c2ccc3nnc(C(F)(F)c4ccc5ncccc5c4)n3n2)cn1
# Procedure, shortened: as §1
# tipifarnib = compound: Cn1cncc1[C@@](N)(c1ccc(Cl)cc1)c1ccc2c(c1)c(-c1cccc(Cl)c1)cc(=O)n2C [tipifarnib]
# Procedure, shortened: as §1
# mubritinib = compound: FC(F)(F)c1ccc(/C=C/c2nc(COc3ccc(CCCCn4ccnn4)cc3)co2)cc1 [mubritinib]
# Procedure, shortened: as §1
# Sequence of UniProt P31939 (P31939 whole entry, looked up): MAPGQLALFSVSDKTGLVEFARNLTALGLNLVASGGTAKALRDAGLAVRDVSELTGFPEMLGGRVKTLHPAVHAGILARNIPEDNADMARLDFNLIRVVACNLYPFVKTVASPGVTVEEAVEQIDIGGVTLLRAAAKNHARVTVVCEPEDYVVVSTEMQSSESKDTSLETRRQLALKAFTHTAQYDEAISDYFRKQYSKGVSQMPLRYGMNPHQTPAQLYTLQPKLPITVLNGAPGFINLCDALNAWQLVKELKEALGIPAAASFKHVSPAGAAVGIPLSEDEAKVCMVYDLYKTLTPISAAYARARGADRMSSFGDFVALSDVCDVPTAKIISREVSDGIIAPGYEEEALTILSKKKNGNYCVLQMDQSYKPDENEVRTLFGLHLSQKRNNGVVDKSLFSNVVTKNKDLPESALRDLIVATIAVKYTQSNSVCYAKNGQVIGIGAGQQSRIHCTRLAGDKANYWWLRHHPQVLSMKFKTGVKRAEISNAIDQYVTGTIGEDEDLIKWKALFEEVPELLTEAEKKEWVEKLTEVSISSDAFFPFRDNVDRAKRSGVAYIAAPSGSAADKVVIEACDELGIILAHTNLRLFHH
# Sequence of UniProt Q9P287 (Q9P287 whole entry, looked up): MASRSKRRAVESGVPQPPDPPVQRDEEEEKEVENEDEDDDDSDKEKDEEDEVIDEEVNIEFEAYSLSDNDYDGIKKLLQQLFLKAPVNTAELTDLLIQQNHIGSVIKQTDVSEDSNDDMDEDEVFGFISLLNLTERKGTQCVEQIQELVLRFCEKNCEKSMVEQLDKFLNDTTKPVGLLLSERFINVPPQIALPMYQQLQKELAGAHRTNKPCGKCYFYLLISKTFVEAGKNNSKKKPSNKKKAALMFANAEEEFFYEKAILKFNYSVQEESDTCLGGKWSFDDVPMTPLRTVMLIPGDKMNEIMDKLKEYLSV
# Sequence of UniProt Q9UII2 (Q9UII2 whole entry, looked up): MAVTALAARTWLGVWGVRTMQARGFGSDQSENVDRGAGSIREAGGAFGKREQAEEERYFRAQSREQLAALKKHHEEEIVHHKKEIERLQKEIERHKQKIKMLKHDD
# Sequence of UniProt P35670 (P35670 whole entry, looked up): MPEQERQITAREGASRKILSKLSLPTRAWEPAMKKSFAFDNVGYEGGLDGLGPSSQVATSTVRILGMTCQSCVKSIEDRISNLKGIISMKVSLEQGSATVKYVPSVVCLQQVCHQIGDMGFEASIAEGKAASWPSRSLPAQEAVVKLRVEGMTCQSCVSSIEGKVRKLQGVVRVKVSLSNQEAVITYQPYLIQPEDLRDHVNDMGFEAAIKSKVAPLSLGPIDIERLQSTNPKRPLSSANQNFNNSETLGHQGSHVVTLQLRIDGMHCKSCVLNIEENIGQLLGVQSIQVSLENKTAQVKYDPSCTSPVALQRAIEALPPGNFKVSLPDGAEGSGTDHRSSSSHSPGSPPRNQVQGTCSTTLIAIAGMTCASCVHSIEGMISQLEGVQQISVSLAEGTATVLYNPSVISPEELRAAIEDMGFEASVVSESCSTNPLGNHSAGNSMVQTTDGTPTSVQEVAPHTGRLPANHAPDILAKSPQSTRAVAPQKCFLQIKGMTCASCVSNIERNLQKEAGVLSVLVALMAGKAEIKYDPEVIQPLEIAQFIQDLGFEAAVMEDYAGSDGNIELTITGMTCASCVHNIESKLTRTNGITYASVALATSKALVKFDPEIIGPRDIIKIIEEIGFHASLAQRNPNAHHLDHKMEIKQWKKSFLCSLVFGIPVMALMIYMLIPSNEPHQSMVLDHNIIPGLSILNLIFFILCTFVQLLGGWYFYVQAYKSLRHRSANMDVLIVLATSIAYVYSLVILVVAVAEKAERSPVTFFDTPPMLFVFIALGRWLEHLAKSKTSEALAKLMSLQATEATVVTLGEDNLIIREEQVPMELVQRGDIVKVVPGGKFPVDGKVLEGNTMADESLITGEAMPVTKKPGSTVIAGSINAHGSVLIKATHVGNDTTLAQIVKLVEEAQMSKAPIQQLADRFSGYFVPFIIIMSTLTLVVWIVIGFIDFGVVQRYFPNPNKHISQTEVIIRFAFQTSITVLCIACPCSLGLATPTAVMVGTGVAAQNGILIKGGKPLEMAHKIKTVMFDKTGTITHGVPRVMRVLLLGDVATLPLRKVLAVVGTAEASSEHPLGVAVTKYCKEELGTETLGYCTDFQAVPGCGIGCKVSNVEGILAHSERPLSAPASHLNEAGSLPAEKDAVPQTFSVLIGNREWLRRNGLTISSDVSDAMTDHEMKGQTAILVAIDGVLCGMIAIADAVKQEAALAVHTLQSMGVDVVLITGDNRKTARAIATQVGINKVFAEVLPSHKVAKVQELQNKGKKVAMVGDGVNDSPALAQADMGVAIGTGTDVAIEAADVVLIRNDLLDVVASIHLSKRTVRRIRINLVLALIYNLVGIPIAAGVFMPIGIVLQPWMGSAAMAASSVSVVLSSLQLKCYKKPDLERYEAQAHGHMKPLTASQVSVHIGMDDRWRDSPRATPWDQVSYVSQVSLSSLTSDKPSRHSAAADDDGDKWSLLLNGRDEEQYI
# Sequence of UniProt O43823 (O43823 whole entry, looked up): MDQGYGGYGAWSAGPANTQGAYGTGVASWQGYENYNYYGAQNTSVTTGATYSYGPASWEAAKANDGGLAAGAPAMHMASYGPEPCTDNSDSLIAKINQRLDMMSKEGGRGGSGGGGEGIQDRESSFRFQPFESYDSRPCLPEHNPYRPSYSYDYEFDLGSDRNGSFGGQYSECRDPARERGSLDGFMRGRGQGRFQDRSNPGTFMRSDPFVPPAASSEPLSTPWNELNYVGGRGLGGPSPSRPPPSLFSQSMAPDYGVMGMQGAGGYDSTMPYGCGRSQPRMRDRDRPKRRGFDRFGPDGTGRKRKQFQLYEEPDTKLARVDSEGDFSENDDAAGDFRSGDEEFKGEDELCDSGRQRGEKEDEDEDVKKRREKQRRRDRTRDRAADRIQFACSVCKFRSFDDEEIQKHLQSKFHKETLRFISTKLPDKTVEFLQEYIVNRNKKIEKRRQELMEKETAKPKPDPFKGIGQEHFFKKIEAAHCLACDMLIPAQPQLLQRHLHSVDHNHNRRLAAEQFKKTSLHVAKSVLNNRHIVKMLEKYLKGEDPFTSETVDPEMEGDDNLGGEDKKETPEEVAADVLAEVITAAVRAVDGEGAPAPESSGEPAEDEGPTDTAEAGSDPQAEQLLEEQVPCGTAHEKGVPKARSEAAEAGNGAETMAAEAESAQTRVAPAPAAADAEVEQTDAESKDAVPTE
# Sequence of UniProt Q8N6D5 (Q8N6D5 whole entry, looked up): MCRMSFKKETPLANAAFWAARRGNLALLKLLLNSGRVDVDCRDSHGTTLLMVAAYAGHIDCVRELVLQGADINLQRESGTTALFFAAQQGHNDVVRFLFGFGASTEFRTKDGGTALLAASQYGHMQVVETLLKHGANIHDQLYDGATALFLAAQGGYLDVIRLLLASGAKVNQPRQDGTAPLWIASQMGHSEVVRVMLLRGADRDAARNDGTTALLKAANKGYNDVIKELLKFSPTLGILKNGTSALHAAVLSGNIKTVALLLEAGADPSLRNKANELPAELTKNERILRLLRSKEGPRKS
# Sequence of UniProt Q9Y6E2 (Q9Y6E2 whole entry, looked up): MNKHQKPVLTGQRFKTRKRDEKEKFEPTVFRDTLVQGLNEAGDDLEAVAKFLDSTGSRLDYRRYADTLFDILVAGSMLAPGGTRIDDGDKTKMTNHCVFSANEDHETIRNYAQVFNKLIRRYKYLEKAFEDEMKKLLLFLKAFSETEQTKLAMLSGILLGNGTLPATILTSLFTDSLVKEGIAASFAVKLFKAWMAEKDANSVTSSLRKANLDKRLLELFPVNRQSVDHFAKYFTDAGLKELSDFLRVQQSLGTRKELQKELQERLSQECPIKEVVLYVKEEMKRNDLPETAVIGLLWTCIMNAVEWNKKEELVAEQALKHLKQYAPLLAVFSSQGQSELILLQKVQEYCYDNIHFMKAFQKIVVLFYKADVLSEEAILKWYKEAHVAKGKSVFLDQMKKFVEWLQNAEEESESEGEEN
# Sequence of UniProt Q86WA6 (Q86WA6 whole entry, looked up): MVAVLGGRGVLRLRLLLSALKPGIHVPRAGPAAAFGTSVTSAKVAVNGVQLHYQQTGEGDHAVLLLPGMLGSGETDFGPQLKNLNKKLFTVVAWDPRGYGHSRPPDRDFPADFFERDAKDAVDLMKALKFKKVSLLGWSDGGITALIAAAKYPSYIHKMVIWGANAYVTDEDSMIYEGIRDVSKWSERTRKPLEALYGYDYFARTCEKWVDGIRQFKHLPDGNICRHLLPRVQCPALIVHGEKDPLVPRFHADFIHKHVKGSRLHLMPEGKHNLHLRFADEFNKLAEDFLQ
# Sequence of UniProt P11310 (P11310 whole entry, looked up): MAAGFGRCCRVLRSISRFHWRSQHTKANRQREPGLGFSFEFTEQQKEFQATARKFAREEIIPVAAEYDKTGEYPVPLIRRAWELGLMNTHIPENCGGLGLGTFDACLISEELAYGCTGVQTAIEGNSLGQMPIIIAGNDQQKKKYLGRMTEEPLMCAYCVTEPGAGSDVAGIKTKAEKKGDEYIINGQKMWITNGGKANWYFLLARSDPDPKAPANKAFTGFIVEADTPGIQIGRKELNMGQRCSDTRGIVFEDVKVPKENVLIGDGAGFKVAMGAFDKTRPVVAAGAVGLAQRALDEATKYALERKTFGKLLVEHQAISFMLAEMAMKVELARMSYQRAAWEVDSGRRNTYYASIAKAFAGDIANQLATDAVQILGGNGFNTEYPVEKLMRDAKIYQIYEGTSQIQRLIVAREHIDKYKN
# Sequence of UniProt Q9Y312 (Q9Y312 whole entry, looked up): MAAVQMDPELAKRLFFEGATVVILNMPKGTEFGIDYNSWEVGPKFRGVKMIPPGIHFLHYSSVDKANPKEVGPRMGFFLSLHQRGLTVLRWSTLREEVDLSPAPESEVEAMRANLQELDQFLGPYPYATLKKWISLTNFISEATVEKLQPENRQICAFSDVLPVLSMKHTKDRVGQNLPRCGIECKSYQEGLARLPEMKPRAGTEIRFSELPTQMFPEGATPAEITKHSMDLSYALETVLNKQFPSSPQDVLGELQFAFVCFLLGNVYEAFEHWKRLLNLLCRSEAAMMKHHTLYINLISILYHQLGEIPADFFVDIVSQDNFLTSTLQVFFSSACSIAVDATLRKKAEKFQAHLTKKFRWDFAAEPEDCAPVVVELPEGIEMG
Target,log2 fold change [1],log2 fold change (crizotinib),log2 fold change [2],log2 fold change [3],log2 fold change (duvelisib),log2 fold change (gandotinib),log2 fold change (tozasertib),log2 fold change [4],log2 fold change (doramapimod),log2 fold change (ispinesib),log2 fold change (bafetinib),log2 fold change [5],log2 fold change (nilotinib),log2 fold change [6],log2 fold change (dasatinib),log2 fold change [7],log2 fold change [8],log2 fold change [9],log2 fold change (tipifarnib),log2 fold change (mubritinib)
AAR2 (UniProt Q9Y312),-0.06,-0.081,0.019,0.054,0.045,-0.29,0.011,0.021,-0.038,0.085,-0.019,-0.062,0.058,0.009,-0.006,0.019,-0.079,-0.034,0.004,-0.036
ACSL3 (UniProt O95573),0.009,-0.013,0.011,-0.024,0.043,-0.046,0.001,0.097,-0.033,-0.024,-0.066,0.042,-0.086,-0.048,-0.06,0.011,0.029,0.075,-0.042,0
BPHL (UniProt Q86WA6),0.02,-0.036,0.008,-0.059,0.024,0.05,0.192,-0.01,0.004,0.01,-0.005,0.002,-0.032,-0.034,-0.032,-0.021,0.082,0.009,0.032,-0.008
ATIC (UniProt P31939),0.108,0.092,0.101,-0.083,0.023,0.066,0.018,-0.015,-0.029,0.096,0.067,0.058,0.158,-0.033,0.022,-0.006,0.104,0.048,-0.047,0.206 (active)
ATP7B (UniProt P35670),-0.009,-0.005,0.03,0.065,0.092,-0.141,0.033,-0.014,0.137,-0.015,-0.009,-0.032,0.006,-0.017,-0.153,0.087,0.015,0.001,0.019,-0.079
ALDH18A1 (UniProt P54886),-0.281,0.08,-0.13,-0.036,-0.255,-0.323,0.024,0.032,-0.146,0.164,-0.206,0.071,-0.3,-0.15,-0.133,0.042,-0.202,-0.128,-0.141,-0.561 (active)
ATAD3A isoform 2 (UniProt Q9NVI7),0.003,-0.191,-0.052,0.101,-0.083,0.032,0.005,0.075,0.057,-0.348 (active),-0.104,0.035,-0.141,-0.053,-0.094,0,-0.082,-0.101,0.097,-0.215
BCCIP isoform 2 (UniProt Q9P287),-0.006,-0.012,0,0.062,0.067,-0.047,0,0.011,-0.008,0.059,0.014,0.021,-0.046,-0.029,-0.071,0.017,-0.064,-0.007,-0.015,-0.023
ATP5IF1 (UniProt Q9UII2),0.004,0.058,-0.006,0.018,-0.035,-0.056,-0.079,-0.082,-0.015,-0.019,-0.039,-0.101,-0.038,0.005,0.055,-0.042,-0.002,0.094,0.059,0.033
APPL1 (UniProt Q9UKG1),-0.019,-0.015,-0.078,0.034,0.077,0.123,-0.028,-0.003,0.032,-0.098,-0.013,-0.092,-0.046,0.161,-0.003,0.002,0.03,-0.001,-0.051,-0.029
ACACB (UniProt O00763),0.078,-0.152,-0.13,0.341,-0.113,0.041,-0.013,0.289,0.168,-0.188,0.145,-0.021,-0.109,-0.251,-0.03,-0.026,-0.09,-0.059,-0.14,-0.147
ACADM isoform 2 (UniProt P11310),0.075,0.022,0.018,-0.073,0.018,0.049,-0.022,-0.01,-0.059,0.052,-0.073,0.002,-0.013,0.025,-0.054,-0.002,0.039,0.024,0.012,0.016
ANKRD29 (UniProt Q8N6D5),0.125,0.019,0.042,-0.043,0.139,0.185,-0.072,0.017,0.097,-0.055,0.063,-0.027,-0.09,-0.057,-0.002,0.053,0.22,0.133,-0.223,0.083
AKAP8 (UniProt O43823),0.047,-0.104,0.077,0.062,0.032,-0.036,0.005,0.061,0.033,-0.103,-0.051,-0.008,-0.001,-0.044,-0.155,-0.042,-0.007,-0.049,0.022,0.028
BZW2 (UniProt Q9Y6E2),0.006,-0.146,0.096,-0.037,-0.001,-0.218,0.011,0.047,-0.047,-0.072,-0.021,0.073,-0.057,-0.04,-0.132,-0.019,0.034,-0.004,-0.158,0.095
